In PubChem BioAssay:
Several values for one entry are separate records, joined by “and”; a condition that tells them apart may be missing. Identical values can stand only once. Activity calls are given as the source filed them. The rule behind the calls is not given here.

Experiment: kinase inhibitors against Plasmodium liver-stage infection, cell-based, known kinase inhibitor set, luminescence, hepatoma host viability (AID 624392);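 note: infected cells incubated roughly two days before readout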
Settings: Plasmodium liver stage in hepatoma cells, luciferase luminescence, concentration not given here; liver cell % of control: measured here: host liver cell viability; parasite % of control: stronger effect = lower value

Compound | liver cell % of control | parasite % of control
CC(C)C(CO)Nc1nc(Nc2ccc(C(=O)O)c(Cl)c2)c2ncn(C(C)C)c2n1 (configuration not stated) | 52.3% and 72.3% | 13.7% (inactive) and 48.9% (inactive) and 114% (inactive)
Cc1ccc(C(=O)Nc2cccc(C(F)(F)F)c2)cc1Nc1cncnc1 | 102% | 53.6% (inactive)
O=C(Nc1cccc(-c2csc(Nc3cccc(C(F)(F)F)c3)n2)c1)c1cc([N+](=O)[O-])cc(C(F)(F)F)c1 | 98.5% | 79.7% (inactive)
CCN1CCN(Cc2ccc(NC(=O)c3cc(NC(=O)c4cncc(-c5cccs5)c4)cc(OC)c3)cc2C(F)(F)F)CC1 | 101% | 88.5% (inactive)
CCN1CCN(Cc2ccc(NC(=O)c3cc(NC(=O)c4cc(-c5ccc(OC)cc5)n[nH]4)cc(OC)c3)cc2C(F)(F)F)CC1 | 90.4% | 132% (inactive)
COc1cc(NC(=O)c2nccn2C)cc(C(=O)Nc2cccc(C(F)(F)F)c2)c1 | 91.3% | 84.5% (inactive)
Cc1ccc(C(=O)Nc2cccc(C(F)(F)F)c2)cc1Nc1cnccn1 | 98.3% | 23.7% (inactive)
NC(=O)c1cccc(-c2cc(Oc3ccc(OC(F)(F)F)cc3)ncn2)c1 | 101% | 113% (inactive)
COc1cc(NC(=O)c2ccc(N)nc2)cc(C(=O)Nc2cccc(C(F)(F)F)c2)c1 | 97.9% | 85% (inactive)
CC(C)n1cnc2c(N(Cc3ccccc3)c3cccc(Cl)c3)nc(N(CCN(C)C)Cc3ccccc3)nc21 | 82.6% | 9.42% (active)
O=C(Nc1ccc(-c2csc(Nc3ccc(Cl)cc3)n2)cc1)c1cccc(C(F)(F)F)c1 | 104% | 88% (inactive)
Cc1cn(-c2cc(C(=O)Nc3ccc(C)c(NC(=O)N4CCNC4=O)c3)cc(C(F)(F)F)c2)cn1 | 98.1% | 72.3% (inactive)
CC(C)C(CO)Nc1nc(Nc2ccc(Cl)c(C(=O)O)c2)c2ncn(C(C)C)c2n1 (configuration not stated) | 94.7% | 116% (inactive)
CCN1CCN(Cc2ccc(NC(=O)c3cc(NC(=O)C(=O)c4c[nH]c5ccccc45)cc(OC)c3)cc2C(F)(F)F)CC1 | 92.9% | 85.7% (inactive)
Cc1ccc(C(=O)Nc2cccc(C(F)(F)F)c2)cc1NC(=O)c1c[nH]c2cc(C(F)(F)F)ccc2c1=O | 97.9% | 25.1% (inactive)
Cc1ccc(C(=O)Nc2cccc(C(F)(F)F)c2)cc1NC(=O)c1csc(-c2ccncc2)n1 | 91.8% | 76.3% (inactive)
COc1cc(NC(=O)c2cc3cccc(OC)c3o2)cc(C(=O)Nc2cccc(C(F)(F)F)c2)c1 | 95.6% | 62.8% (inactive)
Cc1ccc(-c2c(C(=O)CCl)n(CCO)c3ncnc(N)c23)cc1 | 90.7% | 86.5% (inactive)
COc1cc(C(=O)NC2CCN(C)CC2)ccc1Nc1ncc2c(n1)N(CCc1ccccc1)CCC(=O)N2C | 98.4% | 343% (inactive)

Compound | liver cell % of control | parasite % of control
Nc1ncc(-c2cccnc2)nc1C(=O)c1cccnc1 | 98.8% | 75.4% (inactive)
CCN1CCN(Cc2ccc(NC(=O)c3ccc(C)c(NC(=O)N4CCNC4=O)c3)cc2C(F)(F)F)CC1 | 93% | 163% (inactive)
COc1cc(NC(=O)c2cc(C)on2)cc(C(=O)Nc2cccc(C(F)(F)F)c2)c1 | 96.5% | 66.6% (inactive)
CC(C)CC(CO)Nc1nc(N(C)c2cccc(Cl)c2)c2ncn(C(C)C)c2n1 (configuration not stated) | 102% | 114% (inactive)
C=CC(=O)N1CCCC(Nc2nc(Nc3ccc(N(C)C(=O)CC)cc3C)nc3nc[nH]c23)C1 (configuration not stated) | 105% | 93.2% (inactive)
COc1cc(NC(=O)c2nccnc2N)cc(C(=O)Nc2cccc(C(F)(F)F)c2)c1 | 97.3% | 84.9% (inactive)
O=C(Nc1ccc(-c2csc(Nc3ccc(Cl)cc3)n2)cc1)c1ccccc1 | 103% | 110% (inactive)
CCN1CCN(Cc2ccc(NC(=O)c3ccc(C)c(NC(=O)c4csc(-c5ccncc5)n4)c3)cc2C(F)(F)F)CC1 | 99.6% | 126% (inactive)
CN(C)CCCNc1ccc(-c2cc(Nc3cccc(Cl)c3)ncn2)cn1 | 94.9% | 108% (inactive)
CCN1CCN(Cc2ccc(C(=O)Nc3ccc(C)c(NCc4cnc(NC(=O)OC)cn4)c3)cc2C(F)(F)F)CC1 | 105% | 107% (inactive)
COc1cc(NC(=O)c2ccnnc2)cc(C(=O)Nc2cccc(C(F)(F)F)c2)c1 | 93.4% | 97.5% (inactive)
Cc1cn(-c2cc(C(=O)Nc3ccc(C)c(NC(=O)C(=O)c4c[nH]c5ccccc45)c3)cc(C(F)(F)F)c2)cn1 | 95.9% | 102% (inactive)
COc1cc(NC(=O)c2ccnc(N)c2)cc(C(=O)Nc2cccc(C(F)(F)F)c2)c1 | 96.6% | 89.2% (inactive)
CC(C)n1cnc2c(Nc3cccc(Cl)c3)nc(NCCCO)nc21 | 90.1% | 206% (inactive)
C=CC(=O)N1CCN(Cc2ccc(C(=O)Nc3ncc(Sc4cc(C(=O)N5CCN(C(C)=O)CC5)c(OC)cc4C)s3)cc2)CC1 | 92.4% | 597% (inactive)
Nc1cnc(CNc2ccccc2Cl)cn1 | 100% | 136% (inactive)
O=C(Nc1ccc(-c2csc(Nc3cccc(C(F)(F)F)c3)n2)cc1)c1cccc(C(F)(F)F)c1 | 101% | 45.1% (inactive)
Cc1ccc(C(=O)Nc2cccc(C(F)(F)F)c2)cc1Nc1ncnc2nc[nH]c12 | 108% | 64.6% (inactive)
C=CC(=O)Nc1ccc(Nc2ccnc(Nc3ccc(N4CCN(C)CC4)cc3)n2)cc1 | 105% | 124% (inactive)

Compound | liver cell % of control | parasite % of control
O=C(Nc1cccc(-c2csc(Nc3ccccc3)n2)c1)c1cc([N+](=O)[O-])cc(C(F)(F)F)c1 | 92.9% | 168% (inactive)
O=C(Nc1ccc(-c2csc(Nc3ccccc3)n2)cc1)c1cccc(C(F)(F)F)c1 | 99.8% | 99.4% (inactive)
C=CC(=O)Nc1cccc(Oc2ccnc(Nc3ccc(N4CCN(C)CC4)cc3)n2)c1 | 106% | 162% (inactive)
O=C1NCCC(=NNc2cccnc2)c2c1[nH]c1ccc(Cl)cc21 | 99.3% | 133% (inactive)
Nc1cccc(-c2c[nH]c3ncc(-c4cccnc4)cc23)c1 | 94.3% | 42.1% (inactive)
CCN1CCN(Cc2ccc(NC(=O)c3ccc(C)c(NC(=O)c4c[nH]c5cc(C(F)(F)F)ccc5c4=O)c3)cc2C(F)(F)F)CC1 | 45.6% | 4.19% (active)
NC(=O)c1cccc(-c2cnc(N)c(C(=O)c3cccnc3)n2)c1 | 101% | 179% (inactive)
Cn1cc(C=C2C(=O)Nc3cccnc32)c2ccccc21 | 314% and 107% and 104% | 4.91% (inactive) and 51.8% (inactive) and 41.5% (inactive)
O=C(Nc1ccc(-c2csc(Nc3ccccc3)n2)cc1)c1ccccc1 | 102% | 204% (inactive)
C=CC(=O)Nc1ccc(CN2C(=O)N(c3c(Cl)c(OC)cc(OC)c3Cl)Cc3cnc(NCCCCN(CC)CC)nc32)cc1 | 96.7% | 227% (inactive)
Cc1ccc(C(=O)Nc2cccc(C(F)(F)F)c2)cc1NC(=O)c1ccno1 | 103% | 87.9% (inactive)
C=CC(=O)Nc1cccc(N2C(=O)N(c3c(Cl)c(OC)cc(OC)c3Cl)Cc3cnc(NCCCCN(CC)CC)nc32)c1 | 104% | 107% (inactive)
O=C(Nc1ccc(-c2csc(Nc3cccc(C(F)(F)F)c3)n2)cc1)c1cc([N+](=O)[O-])cc(C(F)(F)F)c1 | 101% | 70% (inactive)
Cc1ccc(C(=O)Nc2cccc(C(F)(F)F)c2)cc1Nc1ccccn1 | 95% | 54.6% (inactive)
NS(=O)(=O)c1ccc(-c2ccc(C=C3SC(=O)NC3=O)o2)cc1 | 89% | 18.1% (active)
CCN1CCN(Cc2ccc(NC(=O)c3ccc(C)c(NC(=O)c4nccn4C)c3)cc2C(F)(F)F)CC1 | 101% | 90.4% (inactive)
CCN1C(=O)CC(c2ccccc2)N(C2CCCC2)c2nc(Nc3ccc(C(=O)NC4CCN(C)CC4)cc3OC)ncc21 (configuration not stated) | 94.4% | 83.8% (inactive)
O=c1[nH]c2ccccc2c2ncnc(Nc3ccc(OC(F)(F)F)cc3)c12 | 101% | 119% (inactive)
